Among all 300,000 compounds or so, about 22,000 (7.3%) were called active. Another 2% or so got no clear call; they are omitted. No stated cut-off is given here; in the data, active means activity score below about -60%; inconclusive means mostly about -28% to -61%; inactive means positive scores. The entries come from a sample that favours actives as a whole.

The experiment is described as follows: Activators working through SNCA 5'UTR binding (MLPCN) (AID 1814). The conditions noted are these: alpha-synuclein 5'UTR reporter, activators screen; hits give low values; tested at 7.5 µM.
With `COc1ccccc1N1CCN(/N=C\C(Br)=C\c2ccccc2)CC1`, the activity score was -74.9% (active).

Regarding `Oc1c(CN2CCN(c3ccc(F)cc3)CC2)cc(Cl)c2cccnc12`, the activity score is 69.6% (inactive).

Take `C=C(C)C(=O)O[C@H]1C/C(C)=C\C(=O)/C=C(\C)[C@H](O)[C@@H]2OC(=O)C(=C)[C@@H]21`: the activity score is -250% (active).

Turning to `O=C(Nc1ccc(Cl)cc1)c1ccsn1`, the activity score was -143% (active).

With `COc1ccccc1N1CCN(C(=O)c2cc(=O)c3cc(C)cc(C)c3o2)CC1`, the activity score was 78.3% (inactive).

Regarding `COc1ccc(/C(N)=N/OC(=O)Cc2ccccc2)cc1`, the activity score was -125% (active).

With `Cc1ccc(NN=C2C(=O)OC(C)(C)OC2=O)c(C)c1`, the activity score is -140% (active).

Take `CCN1CCN(c2ccc(NC(=O)c3cnccn3)cc2)CC1`: the activity score was -97.4% (active).

For the molecule `CC(=O)Oc1ccc(C(=O)Nc2nccs2)cc1`, the activity score is -98% (active).

Consider `Cc1nn(-c2ccc([N+](=O)[O-])cc2)c(N)c1-c1ccccc1`, for which the activity score is -143% (active).

As to `Cc1cc(NC(=O)CSc2nc3c(cc2C#N)CCCCC3)no1`, the activity score was -104% (active).

For `C/C(=N\Nc1ncc(Cl)cc1Cl)c1ccc(S(=O)(=O)NCc2ccco2)cc1`, the activity score is -141% (active).

As to `Nc1ccccc1SCc1cc([N+](=O)[O-])cc2c1OCOC2`, the activity score is -66.8% (active).

Regarding `O=C(N/N=C/c1ccc(OCc2ccccc2)cc1)c1ccc(O)cc1`, the activity score was -70.7% (active).

Regarding `CC(C)c1ccc(NC(=O)Cn2ncc3ccccc32)cc1`, the activity score was -178% (active).

Regarding `CN(C)c1ccnc2sc(C(=O)c3ccccc3)c(N)c12`, the activity score is -138% (active).

On to `CC(=O)c1ccc(NC(=S)NC(=O)CC(C)C)cc1`, for which the activity score is -98.8% (active).

In the case of `Cc1cccc(NC(=O)c2ccc([N+](=O)[O-])o2)c1`, the activity score was -159% (active).

As for `Cc1c(C(=O)Nc2ccccn2)oc2ccc(Br)cc12`, the activity score is -122% (active).

For the molecule `COc1ccc(-c2cn3ccc(C)cc3n2)cc1`, the activity score was 92.2% (inactive).

For `Cc1ccc(NC(=O)C(=O)NCc2ccco2)c(C)c1`, the activity score is -101% (active).

In the case of `COc1ccc(CC(=O)N/N=C(\C)c2ccccn2)cc1`, the activity score is 77.7% (inactive).

Take `CC(=O)Nc1ccccc1C(=O)C(=O)Nc1ccc(F)cc1`: the activity score was -64.9% (active).

In the case of `Cc1cc(Nc2ccc(Br)cc2)nc2ccccc12`, the activity score was -83.2% (active).

On to `c1c2c(cc3sc(N4CCCCC4)nc13)OCCO2`, for which the activity score was 107% (inactive).

As to `Cc1cccc(-n2ncc(Cl)c(Cl)c2=O)c1`, the activity score is -220% (active).

For the molecule `CCc1c(C)c2ccc(OC3CCCCC3=O)cc2oc1=O` (stereo not given), the activity score was -133% (active).

Consider `Nc1[nH][nH]c(=O)c1N=Nc1ccc2c(c1)OCO2`, for which the activity score was -112% (active).

For the molecule `O=C(Nc1cccc([N+](=O)[O-])c1)c1ccc2c(c1)OCO2`, the activity score is -99.5% (active).

Regarding `CCc1noc(C)c1C(=O)Nc1nc2ccc(OC)cc2s1`, the activity score is -85% (active).

As to `COC(=O)c1ccc(CNC(=O)c2ccc3oc(C(C)C)nc3c2)cc1`, the activity score was -95.9% (active).

`COc1cc(N=Cc2c(O)[nH]c3ccccc23)cc(OC)c1OC`: the activity score is 81% (inactive).

Consider `O=C(Nc1nc2ccc([N+](=O)[O-])cc2s1)c1ccncc1`, for which the activity score is -104% (active).

Take `CN(C)CCNC(=O)c1[nH]nc2c1CCc1ccccc1-2`: the activity score is -73.6% (active).

For the molecule `CC(Sc1nc2cc(Cl)ccc2s1)C(=O)Nc1ccc2c(c1)OCO2` (stereo not given), the activity score is -117% (active).

As to `Clc1cccc(-c2nc3nc4ccccc4nc3n2Cc2ccco2)c1`, the activity score is -77.2% (active).

On to `CCCc1ccc(-c2csc(NC(=O)Cc3cccs3)n2)cc1`, for which the activity score is -66.4% (active).

For `CCOC(=O)c1c(C)[nH]c2c1-c1ccccc1C(=O)C2=O`, the activity score was 99.5% (inactive).

`Cc1cc2nc(-c3ccc(NC(=O)c4cccnc4)cc3)oc2cc1C`: the activity score was -164% (active).

Consider `N#Cc1cccc(NC(=O)COC(=O)c2ccccc2C(=O)c2ccc(Cl)c([N+](=O)[O-])c2)c1`, for which the activity score was -63.7% (active).

For the molecule `COc1ccc(C(=O)O/N=C(\N)c2ccccn2)cc1[N+](=O)[O-]`, the activity score was -177% (active).

As for `COc1ccc(-c2csc(NC(=O)COC(=O)Cc3ccc(Cl)cc3Cl)n2)cc1`, the activity score is -99.4% (active).

As for `O=C(Nc1cccc2ccccc12)c1onc2c1CCCC2`, the activity score is -204% (active).

Take `Cc1ccc(/C=N/NC(=O)CSc2nc3ccccc3o2)cc1`: the activity score is -108% (active).

Consider `O=C1NC(c2ccncc2)Nc2sc3c(c21)CCCC3` (stereo not given), for which the activity score was -66.2% (active).

Turning to `COc1cccc(C(=O)Nc2cc3c(cc2Br)OCCCO3)c1`, the activity score is -98.2% (active).

As for `Cc1ccc(NC(=O)c2cc3ccccc3o2)cc1`, the activity score was -123% (active).

For `N#CC1=C(N)Oc2cc(O)ccc2C1C1CCCCC1` (stereo not given), the activity score was -65.6% (active).

For the molecule `CCN1C(=O)/C(=C2\SC(N3CCCCC3)=NC2=O)c2ccccc21`, the activity score was -151% (active).

For `CC1C/C(=N/NC(=O)c2cccs2)CC(C)(C)C1` (stereo not given), the activity score is -101% (active).

With `COc1cccc(NC(C)=[N+](C)CCNS(=O)(=O)c2ccc(Cl)cc2)c1`, the activity score is -156% (active).

Turning to `COc1cc(NC(=O)Nc2ccc(C)cc2)cc([N+](=O)[O-])c1`, the activity score is -141% (active).

Turning to `Cn1c(CCN2CCCCCC2)nc2cc(NC(=O)Nc3ccccc3)ccc21`, the activity score was -91.9% (active).

Consider `CN(C(=O)CSc1nnnn1-c1ccccc1)C1CCCCC1`, for which the activity score was -63.1% (active).

Take `Brc1ccccc1/C=N/Nc1nc2ccccc2o1`: the activity score was -126% (active).

On to `COc1ccc(Cc2nnc(NC(=O)c3ccc(OC)cc3OC)s2)cc1`, for which the activity score is -62.4% (active).

On to `CC(C)=CCc1c(O)c(CC=C(C)C)c2occ(-c3ccc(O)cc3)c(=O)c2c1O`, for which the activity score is -75.6% (active).

Regarding `O=C(O)c1ccccc1CSc1nc2ccccc2s1`, the activity score was -62.9% (active).

Consider `CNc1[nH]ncc1[N+](=O)[O-]`, for which the activity score was -74.2% (active).

As to `NS(=O)(=O)c1ccc(Nc2nc(-c3ccccc3)cs2)cc1`, the activity score was -117% (active).

For `Cc1ccc(NC(=O)c2ccn(C(=O)Nc3ccccc3)n2)c(C)c1`, the activity score is -69.3% (active).

Consider `Cc1nnc(N/N=C/c2ccccn2)[nH]c1=O`, for which the activity score is 117% (inactive).

On to `C=CCN(CC=C)S(=O)(=O)c1ccc(C(=O)Nc2sc3c(c2C(N)=O)CCCCC3)cc1`, for which the activity score was -70.1% (active).

For the molecule `CCC(C)c1ccc(NC(=S)NCc2ccccn2)cc1` (stereo not given), the activity score was -123% (active).

Consider `S=C(Nc1ccc(Br)cc1Cl)N1CCC2(CC1)OCCO2`, for which the activity score is -70.7% (active).

The values are drawn from PubChem BioAssay AID1814 (Broad Institute, 2009).
